Screening results (PubChem BioAssay)
This is a sample that favours compounds with a hit; in the whole collection about 3% have one here.
SENP6 inh = blocks the human protease SENP6. Q9GZR1. Recombinant SENP6 catalytic domain, aminoluciferin luminescence. inhibition, % at 10 µM. 330,000 compounds, 1.8% hits. AID 2599;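 active = inhibition above about 50% at the single tested dose, limit read from the data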;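 note: plate controls were DMSO wells with enzyme for no effect and DMSO wells lacking enzyme for full effect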
SENP8 block-1 = blocks the human protease SENP8 | Q96LD8 | purified SENP8, Z-RLRGG-aminoluciferin cleavage, luminescence | inhibition, % at 10 µM | 330,000 compounds, 1.2% hits; in the data active = inhibition above about 50%
Target sequence (Q96LD8 whole entry, looked up): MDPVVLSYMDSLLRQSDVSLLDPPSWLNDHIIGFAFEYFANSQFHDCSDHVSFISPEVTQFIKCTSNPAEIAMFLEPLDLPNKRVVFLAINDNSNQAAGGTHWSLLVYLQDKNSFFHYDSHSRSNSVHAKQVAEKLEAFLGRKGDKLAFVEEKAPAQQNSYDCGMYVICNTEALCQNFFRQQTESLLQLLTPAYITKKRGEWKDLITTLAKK
SENP8 block-2 = inhibitors of human SENP8 protease; recombinant SENP8, Nedd8 substrate fluorescence; inhibition, % at 20 µM; 360,000 compounds, 0.64% hits; in the data active = inhibition mostly above about 40%, no sharp cut-off; inactive = mostly below about 27%
C8 TRAIL sens = sensitizes caspase-8 expressing cells to TRAIL; 360,000 compounds, 1% hits; inhibition (viability loss, TRAIL sensitization), % at 10 µM; NB7+C8 cells + TRAIL, ATPlite viability luminescence;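 active = compounds causing at least 50% loss of cell viability in the single-dose screen, relative to plate controls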
SENP7 block = blocks the human protease SENP7; inhibition, % at 5 µM; Q9BQF6; 330,000 compounds, 1.5% hits; recombinant SENP7, Z-RLRGG-aminoluciferin luminescence, 40 min;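 active = inhibition above about 50% at the single test dose, limit read from the data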;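 note: plate controls were DMSO with enzyme for no effect and no enzyme buffer wells for full effect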
PPC-1+TRAIL kill = kills PPC-1 cancer cells in the presence of TRAIL | 220,000 compounds, 0.41% hits | cell killing (% activity), % at 4 µM or 5 µM | PPC-1 cells + TRAIL, ATPLite viability luminescence | AID 1443;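 active = cell killing above 50% in the first pass at 4 µM, then a duplicate retest at 5 µM averaging 50% or more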;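 note: plate controls were cells with TRAIL plus DMSO for no effect and medium-only wells lacking cells for full effect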
SENP8 conf = confirmation of human SENP8 protease inhibitors. shares compounds with SENP7 block. Recombinant SENP8, Z-RLRGG-aminoluciferin luminescence, 60 min. inhibition, % at 12.5 µM. 6,200 compounds, 40% hits. AID 488912;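 active = mean inhibition across replicates above about 50%, limit read from the data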
SENP6 conf = confirmation of human SENP6 protease inhibitors; recombinant SENP6, Z-RLRGG-aminoluciferin luminescence; inhibition, % at 12.5 µM; 6,200 compounds, 58% hits; AID 488915; shares compounds with SENP7 block
SENP7 conf = human SENP7 inhibition, confirmed; shares compounds with SENP7 block; recombinant SENP7, Z-RLRGG-aminoluciferin luminescence, 40 min; inhibition, % at 12.5 µM; 6,200 compounds, 69% hits; AID 488917
Casp3 SENP sel = caspase-3 inhibition (SENP selectivity assay). shares compounds with SENP7 block. purified caspase-3, Z-DEVD-aminoluciferin luminescence, 60 min. AID 488918. inhibition, % at 12.5 µM. 6,200 compounds, 60% hits;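 active = mean inhibition above about 50%, limit read from the data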;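 note: plate controls were enzyme with DMSO for no effect and wells without caspase-3 for full effect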
Target sequence (P42574 28-227 limits assumed): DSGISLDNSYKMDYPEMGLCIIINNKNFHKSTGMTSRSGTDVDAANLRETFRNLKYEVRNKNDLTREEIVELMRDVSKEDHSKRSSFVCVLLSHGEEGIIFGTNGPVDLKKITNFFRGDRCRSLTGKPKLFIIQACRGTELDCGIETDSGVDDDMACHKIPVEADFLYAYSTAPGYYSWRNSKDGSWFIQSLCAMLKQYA
Luc interf = luminescence interference (SENP counter-screen); shares compounds with SENP7 block; Pre-incubated SENP8/Z-RLRGG-aminoluciferin, luciferase luminescence interference; inhibition, % at 12.5 µM; 6,200 compounds, 39% hits;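 active = mean inhibition above about 50% when retested at one dose, limit read from the data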;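 note: plate controls were DMSO wells with completed reaction for no effect and substrate without enzyme for full effect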
* = called active by the depositor; . = no result shown.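 Rule for the calls, unless noted: active = mean inhibition above about 50% in the one-dose retest (limit read from the data); inactive = the rest.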

SMILES	SENP6 inh	SENP8 block-1	SENP8 block-2	C8 TRAIL sens	SENP7 block	PPC-1+TRAIL kill	SENP8 conf	SENP6 conf	SENP7 conf	Casp3 SENP sel	Luc interf
Cc1ccc(N2CC(C(=O)Nc3nnc(SCC(N)=O)s3)CC2=O)cc1 (centres undefined)	-3	-2	-4	-10	3	.	.	.	.	.	.
C=C(C)C(O)CC/C(C)=C/Cc1c(O)ccc(C(=O)/C=C/c2ccc(O)cc2)c1O (centres undefined)	88*	90*	36	48	65*	.	97*	96*	99*	37	39
COc1ccc(-n2c(O)c(/C=N/NS(=O)(=O)c3cccc([N+](=O)[O-])c3)c3ccccc3c2=O)cc1OC	53*	10	-400	-3	25	14	10	19	-5	0	0
Cc1ccc(NC(=O)c2cc3ccccc3oc2=O)cc1S(=O)(=O)N(C)C	36	25	9	56*	73*	28	22	25	17	39	7
O=C(N=Nc1c(O)[nH]c2ccccc12)c1cccs1	82*	67*	15	62*	82*	43	52*	80*	93*	82*	20
O=[N+]([O-])c1ccc(/C=C/c2ccc3cccc(O)c3n2)cc1	45	34	22	47	53*	.	0	5	6	11	7
CCOc1ccc(Br)cc1C1=CC(=O)C[C@H](c2ccc(OC)cc2)C1	-2	-3	9	15	-6	.	.	.	.	.	.
O=C(Nc1nc2ccccc2[nH]1)Nc1ccccc1F	60*	39	15	18	40	.	14	54*	38	31	5
Cn1nc(/C=C/c2ccccc2)ccc1=O	54*	41	-396	16	58*	25	28	32	76*	76*	55*
CC(C)(C)c1nnc2sc(SCCN3C(=O)c4ccccc4C3=O)nn2c1=O	-9	1	20	0	6	-3	.	.	.	.	.
O=Cc1ccc(OCc2ccc3c(c2)OCO3)cc1	77*	62*	32	6	71*	.	73*	73*	92*	81*	83*
O=C(Nc1ccc(N2CCCC2)cc1)c1ccccc1F	-1	19	24	-8	9	28	.	.	.	.	.
O=C1c2ccccc2C(=O)C1c1nccc2ccccc12	97*	59*	34	89*	96*	-3	87*	81*	98*	92*	29
Cc1cccc(C(=O)O/N=C2\CCCc3ccccc32)c1	92*	65*	4	16	90*	-6	43	88*	98*	78*	64*
COc1ccc(C2=NOC(C(=O)Nc3ccc4c(c3)OCCO4)C2)c(OC)c1 (centres undefined)	-8	-9	13	-3	5	.	.	.	.	.	.
Clc1ccc(-c2nsc(N3CCOCC3)n2)c(Cl)c1	77*	65*	11	28	68*	.	66*	64*	89*	72*	49
O=C(N/N=C/c1ccc(OC(=O)c2cccs2)cc1)c1cccc(F)c1	16	3	17	17	72*	-4	-9	-4	-4	25	4
COc1cccc(NC(=O)Cc2ccccc2)c1	74*	67*	18	25	78*	5	70*	65*	90*	83*	76*
CCc1cc(=O)[nH]c(-n2[nH]c(-c3ccccc3)cc2=O)n1	9	-3	4	-7	4	3	.	.	.	.	.
COc1ccc(-n2ccn(CC(=O)Nc3ccc(OC)cc3OC)c(=O)c2=O)cc1	16	-9	0	-7	-2	.	.	.	.	.	.
Cc1[nH]c2ccccc2c1/C=N\NC(=O)CNc1ccc2c(c1)OCO2	8	5	28	1	-2	6	.	.	.	.	.
CCOC(=O)C1=C(CN2CCN(C(=O)c3ccco3)CC2)NC(=O)NC1c1ccc(F)cc1 (centres undefined)	-16	9	4	11	2	.	.	.	.	.	.
COC(=O)c1ccc(C(=O)OC)c(NC2=NS(=O)(=O)c3ccccc32)c1	-19	-4	-126	11	-9	-8	.	.	.	.	.
CCN(CC)c1ccc(/C=N/NC(=O)c2ccco2)c(O)c1	59*	30	-450	45	63*	47	37	59*	86*	60*	65*
COc1ccc(C)cc1NC(=O)COC(=O)c1ccc2c(c1)OCO2	8	13	-1	7	7	.	.	.	.	.	.
SMILES	SENP6 inh	SENP8 block-1	SENP8 block-2	C8 TRAIL sens	SENP7 block	PPC-1+TRAIL kill	SENP8 conf	SENP6 conf	SENP7 conf	Casp3 SENP sel	Luc interf
O=C(/C=C/c1c(F)cccc1Cl)Nc1cccnc1	87*	83*	14	33	90*	.	28	85*	98*	87*	44
O=C(Nc1ccc(Cl)cc1)N[C@@H]1CC[C@H](CCNS(=O)(=O)c2ccccc2F)O[C@@H]1CO	.	.	9	1	.	.	.	.	.	.	.
COc1ccccc1CNC(=O)C1(c2ccc(Cl)cc2)CC1	5	3	7	3	1	18	.	.	.	.	.
COc1ccc(-c2csc(C(O)c3ccc(F)cc3)n2)cn1 (centres undefined)	.	.	10	5	.	.	.	.	.	.	.
COc1ccnc(Oc2ccc(Cl)cc2)c1C#N	9	13	7	1	3	12	.	.	.	.	.
Cc1sc2nc(-c3ccccc3)oc(=O)c2c1C	47	76*	2	5	91*	11	62*	63*	64*	69*	34
CCOC(=O)c1[nH]c(C)c(C(=O)c2ccc(C)cc2)c1C	-29	-9	15	-41	-3	-7	.	.	.	.	.
O=C(Nc1nc2ccccc2[nH]1)c1cccc(Br)c1	-17	3	-11	34	57*	.	-6	1	3	34	10
Cc1cc(C(=O)N/N=C/c2cccc3ccccc23)c(C)o1	44	8	3	5	7	.	.	.	.	.	.
O=C(CCCN1C(=O)/C(=C\c2cccs2)SC1=S)NNC(=O)c1cccnc1	-18	-13	23	-9	5	-9	.	.	.	.	.
CCOC(=O)/C(C#N)=C/C=C1/C=CC=CN1C	-7	-3	34	4	3	-20	.	.	.	.	.
CCCN1CCN(CCCNC(=S)Nc2ccc3nc(N4CCN(CC)CC4)cc(C)c3c2)CC1	89*	-6	-327	-8	-9	6	-7	-7	0	0	-10
O=S(=O)(O)c1cccc(N=Nc2c(O)ccc3ccccc23)c1	99*	94*	24	5	92*	9	98*	99*	102*	97*	96*
